Cycloheximide cs = counter-screen hit for Shiga toxin inhibitors, cycloheximide. cell reporter, cycloheximide protein synthesis inhibition counterscreen. max response, %. 300,000 tested, 12% active. AID 2314; in the data active = max response mostly above about 13%, no sharp cut-off; inactive = mostly below about 14%; also: read at 38.3 µM for the half of the compounds with a filed dose; 0% is about no effect
Giardia FBPA inh = inhibitors of Giardia lamblia fructose-1,6-bisphosphate aldolase. A8B2U2. purified Giardia FBPA. Potency, µM (titrated, usually from 59.6 µM), without a hit: at the top dose activity, negative = inhibition, most hits filed as inhibitors. 290,000 tested, 0.71% active; also: potency is read from the fitted curve at half-maximal effect; % is scaled to controls: 0 for no effect and ±100 for the full control effect; nearly all actives have a fitted effect of over 55% in size
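40 nM FBPA preincubated 10 min at RT with compound (up to 57.5 uM final), then substrate plus GAPDH/TPI/NAD/arsenate coupling and diaphorase/resazurin added. Fluorescence read after 20 min at RT, 525/598 nm.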
Shiga toxin inh = blocks Shiga toxin action in Vero cells. AID 2315. inhibition, % at 38.7 µM. 290,000 tested, 9.2% active. Vero cells, Shiga toxin protein synthesis inhibition reporter; in the data active = inhibition mostly above about 28%, no sharp cut-off; inactive = mostly below about 43%; also: 0% is about no effect
Tb PYK inh = inhibitors of Trypanosoma brucei pyruvate kinase; Q57TT1; TbPYK enzyme, Kinase-Glo Plus ATP luminescence, 45 min; Potency, µM (doses to about 76.8 µM), for inactives: at the highest dose activity, negative = inhibition, most hits filed as inhibitors; 410,000 tested, 0.12% active; also: potency is read from the fitted curve at half-maximal effect; % is scaled to controls: 0 for no effect and ±100 for the full control effect; nearly all actives have a fitted effect of over 50% in size
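T. brucei PYK with substrate was exposed to pin-transferred compounds across a concentration series, then started with 130 uM ADP (final). After 45 min at room temperature, Kinase-Glo Plus luminescence was read, normalized and curve-fitted.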
Sm TGR block = blocks Schistosoma mansoni thioredoxin glutathione reductase | AID 485364 | Q962Y6 | 360,000 tested, 3% active | Potency, µM (doses to about 114 µM), for inactives: at the highest dose activity change, negative = inhibition, usual class: inhibitors | purified TGR, DTNB reduction, TNB absorbance 405 nm; also: potency is read from the fitted curve at half-maximal effect; % is scaled to controls: 0 for no effect and ±100 for the full control effect; nearly all actives have a fitted effect of over 60% in size
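First, TGR (20 nM dispensed) and NADPH were mixed with compound. Second, a 15 min room-temperature incubation followed. Third, further NADPH and then DTNB were added to start the reaction. Finally, TNB absorbance was monitored kinetically.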
LmPK inh = inhibitors of Leishmania mexicana pyruvate kinase; Q27686; purified LmPK, Kinase-Glo ATP luminescence, 1 h; Potency, µM (doses to about 57.5 µM), inactives show at the highest dose activity change, negative = inhibition, usual class: inhibitors; 290,000 tested, 0.37% active; AID 1721; also: potency is read from the fitted curve at half-maximal effect; % is scaled to controls: 0 for no effect and ±100 for the full control effect
Target sequence (Q27686 whole entry, looked up): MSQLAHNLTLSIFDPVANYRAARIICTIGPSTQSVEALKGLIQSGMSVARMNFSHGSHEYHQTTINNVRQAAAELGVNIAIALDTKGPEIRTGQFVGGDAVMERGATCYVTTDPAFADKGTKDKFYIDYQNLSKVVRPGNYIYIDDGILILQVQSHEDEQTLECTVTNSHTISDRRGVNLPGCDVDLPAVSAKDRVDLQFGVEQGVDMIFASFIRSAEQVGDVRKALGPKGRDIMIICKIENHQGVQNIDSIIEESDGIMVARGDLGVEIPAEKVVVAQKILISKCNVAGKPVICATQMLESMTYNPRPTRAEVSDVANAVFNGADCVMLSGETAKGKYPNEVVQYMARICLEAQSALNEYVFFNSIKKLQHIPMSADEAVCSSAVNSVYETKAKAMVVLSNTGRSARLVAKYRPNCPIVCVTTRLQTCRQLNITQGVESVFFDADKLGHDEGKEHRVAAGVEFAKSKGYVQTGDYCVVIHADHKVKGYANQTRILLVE
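Purified LmPK (0.1 nM) with 0.5 mM PEP and 0.1 mM ADP in imidazole buffer pH 7.2 with MgCl2/KCl, 1 h at room temperature. ATP formed was read by luciferase luminescence and normalized to no-enzyme and uninhibited controls.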
The depositor's hits bear a star; ? = inconclusive; . = no result given; [ ] = dose if it differs, or a comment. The entries come from a sample that favours hits as a whole. Unless noted, calls follow the shape of the dose curve; as a rule, active = well fitted curve in the direction sought with a large enough effect; inconclusive = small, poorly fitted or top-dose-only effect, or another doubt; inactive = no such curve, though single readings can be large; an effect the other way counts as inactive or inconclusive.

SMILES	Cycloheximide cs	Giardia FBPA inh	Shiga toxin inh	Tb PYK inh	Sm TGR block	LmPK inh
Cc1cccc(-c2nc(CCNC(=O)Cc3ccccc3)cs2)c1	.	.	.	1%	9%	.
O=C(O)[C@H]1Cc2ccccc2CN1S(=O)(=O)c1ccc(F)cc1	-4	4%	-2	2%	3%	1%
Oc1c(C(c2cccs2)N2CCN(c3ccccc3)CC2)ccc2cccnc12 (stereo not drawn)	2	?	30	.	0.71µM*	2%
COc1ccc(OCCn2c(=O)sc3ccccc32)cc1	25*	0%	81*	0%	.	1%
Cc1ccc(S(=O)(=O)CCC(=O)Nc2ccc(Br)cc2C)cc1	.	.	.	-9%[15.4 µM]	-14%	.
COCCSc1nnc(NS(=O)(=O)Cc2ccccc2)s1	2	3%	6	0%	7%	-9%
COc1ccccc1CNc1cc(-c2ccccc2C)ncn1	.	-4%	.	.	.	.
O=C(Nc1ccc(F)cc1)c1csc(Cc2ccccc2)n1	55*	0%	104*	-1%	-1%	-4%
Cn1c(N)c(C(=O)CSc2n[nH]c(N)n2)c(=O)n(C)c1=O	.	.	.	1%	2%	.
N/C(=N\OC(=O)c1ccc(Br)cc1)c1ccccc1	66*	-1%	144*	-19%	10%	?
Cc1nn(-c2ccc(C(=O)O)cc2)c(C)c1Oc1ccccc1O	-2	10%	-6	-9%	-1%	5%
CCOC(=O)c1ccc(Oc2ccc(C(F)(F)F)cn2)cc1	29*	-4%	61	7%	-1%	5%
COc1cccc(CNC(=O)c2cc(=O)[nH]c3ccc(S(=O)(=O)N4CCCC4)cc23)c1	.	.	.	1%	5%	.
CCOC(=O)C1=C(CN(C)Cc2ccccc2)NC(=O)NC1c1ccc(OC(C)C)cc1 (stereo not drawn)	.	.	.	-6%	-8%	.
Cc1nn(-c2ccccc2)c2c1C(c1ccncc1)C(C#N)=C(N)O2 (stereo not drawn)	7	-16%	-8	-7%	-33%	-1%
COc1ccccc1OCC(=O)Nc1nnc(C2CCCC2)s1	15*	.	15	4%	-5%	3%
COc1cccc(N2CCN(C(=O)c3ccc4nc(N5CCC(C)CC5)sc4c3)CC2)c1	64*	-7%	117*	4%	10%	11%
Cc1cc(NC(=O)c2ccc(Cl)cc2Cl)no1	42*	4%	.	0%	-19%	2%
COC(=O)CC1c2ccccc2S(=O)(=O)N1Cc1ccccc1 (stereo not drawn)	9	-1%	17	1%	32µM*	-2%
CCN(CC)S(=O)(=O)c1cccc(C(=O)Nc2cc(C)cc(C)c2)c1	17*	-1%	39*	-2%	-16%	0%
CC1CCCCN1C(=O)COC(=O)Cc1c[nH]c2ccccc12 (stereo not drawn)	.	.	.	-8%	.	.
O=C(CN1CCCCC1)N1CCc2ccccc21	7	2%	-6	-4%	62%	-5%
CC1(C)Cc2nc3sc4c(=O)n(CC(=O)NCc5ccco5)cnc4c3cc2CO1	26*	2%	69*	-5%	35µM*	1%
C/C(=N\NC(=S)NC(C)C)c1ccc(Cl)s1	16	8%	24	-3%	-7%	-3%
COc1cc(-c2nc(-c3ccc4c(c3)-c3ccccc3S4(=O)=O)c(-c3ccccc3)[nH]2)cc(OC)c1OC	6	-6%	33	-7%	56µM*	5%
SMILES	Cycloheximide cs	Giardia FBPA inh	Shiga toxin inh	Tb PYK inh	Sm TGR block	LmPK inh
CC(C)(C)c1cc(NC(=O)c2cccc([N+](=O)[O-])c2)no1	59*	3%	92*	-11%	3%	0%
C=CCCN(Cc1ccccc1)S(=O)(=O)c1cc(Br)ccc1Br	.	.	.	2%	-7%	.
CSCc1ccc(C(=O)NCc2ccccc2)cc1	31*	0%	27	1%	-1%	0%
FC(F)(F)c1cnc2c(c1)Nc1ccccc1S2	13*	1%	44	1%	2%	5%
Cc1c(C(=O)N2CCN(S(=O)(=O)c3ccccc3)CC2)oc2ccccc12	.	.	.	0%	-8%	.
Oc1ccccc1-c1cc(-c2ccc(F)cc2)n[nH]1	30*	12%	.	3%	-9%	3%
Cn1cccc1/C=C1/C(=O)NC(=O)N(Cc2ccc(F)cc2)C1=O	1	5%	-17	-5%	-11%	-3%
Cc1csc(NC(=O)Cc2ccc(Br)cc2)n1	31*	7%	61	-4%	23%	10%
O=C(O)Cc1sc(N/N=C\c2ccccc2)nc1-c1ccccc1	53*	0%	58*	-21%	2.2µM*	-9%
COc1cc2c(cc1NC(=O)COC(=O)[C@@H](NS(=O)(=O)c1ccccc1)C(C)C)oc1ccccc12	11*	-8%	56*	0%	1%	2%
O=C(Nc1ccc2c(c1)OCO2)c1c(F)c(F)c(F)c(F)c1F	10	1%	6	2%	0%	1%
O=C(Nc1ccc2nc(SCC(=O)N3CCOCC3)sc2c1)c1cccc(Cl)c1	.	.	.	-1%	5%	.
CC(CCc1ccccc1)NS(=O)(=O)c1ccccc1 (stereo not drawn)	-1	0%	24	-7%	1%	2%
Cn1ncc2cc(NC(=S)NC(=O)c3ccccc3)ccc21	43*	-9%	86*	-2%	18µM*	1%
Cc1ccccc1C(=O)OC(C)CN1CCN(C)CC1 (stereo not drawn)	4	-3%	-6	3%	-1%	5%
Clc1cccc(OCc2nc(-c3ccncc3)no2)c1	34*	2%	45	1%	8%	2%
O=C(C=Cc1ccccc1F)c1ccccc1	.	.	.	-8%	.	.
O=S(=O)(Nc1ccc(N2CCCCC2)cc1)c1cccs1	41*	-1%	60*	-18%	2%	0%
Cc1ccc(/C=N/NC(=O)c2n[nH]c3c2CCCC3)cc1	32*	3%	53*	1%	11%	5%
NNC(=O)c1cccc(COc2cccc(Br)c2)c1	32*	-9%	74*	-7%	-10%	4%
O=C(NCCNC(=O)c1ccccc1)c1ccccc1	-2	-4%	-5	3%	-1%	0%
COC(=O)c1c(N)n(-c2cc(Cl)cc(Cl)c2)c2nc3ccccc3nc12	.	.	.	-3%	-11%	.
O=C(NCc1ccccn1)C(=O)NCC1OCCN1S(=O)(=O)c1ccc(Cl)cc1 (stereo not drawn)	-1	.	12	-3%	-19%	-3%
COc1ccccc1C(=O)NCCC(=O)N1CCN(S(=O)(=O)c2ccccc2C(F)(F)F)CC1	.	.	.	3%	5%	.
